Results reported in the supplement of paper PMC6607015.
Structures can show the parent of a compound that is named as a salt.

Key:
Details in all cases: compound concentration in added solution (µM; 5 µl added to 20 µl cells): 10; 18 h
[1] = test system: A431; test: LBPA endosome anti-LBPA integrated intensity (sum per cell), Z-score; higher = more LBPA staining
How it was run: (§1)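 Reported values are Z-scores from AcuityXpress normalisation of per-cell integrated LBPA or filipin staining. HeLa MZ or A431 cells (3,500/well in 20 µl) were seeded onto 5 µl of 10 µM compound solution in duplicate 384-well plates, incubated 18 h, fixed in 4% PFA, stained and imaged at 20×. MetaXpress segmentation measured the intensity over the whole cell or within LBPA endosomes.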

[2] = test system: HeLa MZ; test: as above
How it was run: as §1

[3] = test system: A431; test: whole-cell filipin (free cholesterol) integrated intensity, Z-score; higher = more cholesterol staining
How it was run: as §1

[4] = test system: HeLa MZ; test: as above
How it was run: as §1

[5] = test system: A431; test: filipin (cholesterol) integrated intensity within LBPA endosomes, Z-score; higher = more cholesterol in LBPA endosomes
How it was run: as §1

[6] = test system: HeLa MZ; test: as above
How it was run: as §1

Structure (SMILES) | LBPA endosome anti-LBPA integrated intensity (z-score) [1] | LBPA endosome anti-LBPA integrated intensity (z-score) [2] | whole-cell filipin (z-score) [3] | whole-cell filipin (z-score) [4] | filipin (z-score) [5] | filipin (z-score) [6]
Nc1ccc(C(=O)NCC(=O)O)cc1 [Aminohippuric acid] | -0.53 | -0.169 | -0.32 | -0.186 | -0.48 | -0.359
Clc1ccc(Nc2nnc(Cc3ccncc3)c3ccccc23)cc1 [Vatalanib] | -0.715 | -0.947 | -0.382 | -0.477 | -0.573 | -0.345
CN(C)CCN(Cc1cccs1)c1ccccn1 [Methapyrilene hydrochloride] | -0.506 | 0.465 | -0.777 | -0.37 | -0.539 | -0.0761
Nc1nc(NC2CC2)c2ncn([C@H]3C=C[C@@H](CO)C3)c2n1 [Abacavir Sulfate] | -0.557 | -0.156 | -0.517 | -0.596 | -0.478 | -0.612
Cc1ncc(C[n+]2csc(CCO)c2C)c(N)n1 [Thiamine hydrochloride] | -0.398 | -0.0332 | 0.0289 | -0.0399 | -0.382 | -0.539
CN(C)CCCN1c2ccccc2CCc2ccc(Cl)cc21 [Clomipramine hydrochloride] | 3.59 | 1.91 | 1.1 | -0.141 | 2.35 | 1.89
CC(=O)OCC(CCn1cnc2cnc(N)nc21)COC(C)=O [Famciclovir] | -0.437 | -0.227 | -0.465 | -0.311 | -0.431 | -0.386
COc1ccc([C@@H]2CC(=O)c3c(O)cc(O[C@@H]4O[C@H](CO[C@@H]5O[C@@H](C)[C@H](O)[C@@H](O)[C@H]5O)[C@@H](O)[C@H](O)[C@H]4O)cc3O2)cc1O [Hesperidin] | -0.494 | -1.29 | -0.6 | -0.779 | -0.447 | -0.68
CN(C)CCCSC(=N)N [Dimaprit dihydrochloride] | -0.577 | -1.27 | -0.259 | -0.607 | -0.452 | -0.519
CC(C(=O)O)c1cccc(Oc2ccccc2)c1 (stereo not given) [Fenoprofen calcium salt dihydrate] | -0.519 | -0.608 | -0.389 | -0.428 | -0.476 | -0.491
Clc1ccc(CSC(Cn2ccnc2)c2ccc(Cl)cc2Cl)cc1 (stereo not given) [Sulconazole nitrate] | 0.249 | 1.59 | 1.22 | 1.32 | 0.361 | 0.461
CN(C)CC/C=C1/c2ccccc2COc2ccc(CC(=O)O)cc21 [Olopatadine hydrochloride] | -0.245 | 0.672 | 0.305 | 0.861 | -0.37 | -0.275
CC(C)(C#N)c1cc(Cn2cncn2)cc(C(C)(C)C#N)c1 [Anastrozole] | -0.573 | -1.31 | -0.205 | -0.00341 | -0.428 | -0.659
CCS(=O)(=O)CCn1c([N+](=O)[O-])cnc1C [Tinidazole] | -0.319 | -0.148 | -0.195 | -0.143 | -0.394 | -0.524
CC(=O)N(CC(C)C(=O)O)c1c(I)cc(I)c(N)c1I (stereo not given) [Iocetamic acid] | -0.0668 | -0.0236 | -0.0512 | 0.178 | -0.262 | -0.476
CC1(C)S[C@@H]2[C@H](NC(=O)[C@H](C(=O)O)c3ccsc3)C(=O)N2[C@H]1C(=O)O [Ticarcillin sodium] | -0.466 | -0.401 | -0.165 | -0.157 | -0.403 | -0.501
CC1(C)S[C@@H]2[C@H](NC(=O)Cc3ccccc3)C(=O)N2[C@H]1C(=O)O [Benzylpenicillin sodium] | -0.349 | 1.42 | -0.101 | 2.18 | -0.427 | -0.552
CC[C@H](C)C(=O)O[C@H]1C[C@@H](C)C=C2C=C[C@H](C)[C@H](CC[C@@H]3C[C@@H](O)CC(=O)O3)[C@H]21 [Lovastatin] | -0.976 | -1.31 | -0.714 | -0.104 | -0.696 | 0.121
Cc1ncc([N+](=O)[O-])n1CC(O)CCl (stereo not given) [Ornidazole] | -0.468 | -0.445 | -0.79 | -0.699 | -0.356 | -0.454
Cc1c(N)c(=O)n(-c2ccccc2)n1C [Ampyrone] | -0.478 | -0.409 | -0.998 | -1.26 | -0.379 | -0.625
COc1ccc2c(c1)c(CC(=O)O)c(C)n2C(=O)c1ccc(Cl)cc1 [Indomethacin] | -0.426 | 0.408 | -0.694 | -0.518 | -0.524 | -0.49
CC(C)(Oc1ccc(C2CC2(Cl)Cl)cc1)C(=O)O (stereo not given) [Ciprofibrate] | -0.486 | -0.255 | -0.125 | -0.278 | -0.419 | -0.482
NC[C@H]1O[C@H](O[C@H]2[C@H](O)[C@@H](O[C@H]3O[C@H](CO)[C@@H](O)[C@H](N)[C@H]3O)[C@H](N)C[C@@H]2N)[C@H](N)C[C@@H]1O [Tobramycin] | -0.535 | -1.57 | -0.669 | -0.773 | -0.528 | -0.681
CCC(Cc1c(I)cc(I)c(N)c1I)C(=O)O (stereo not given) [Iopanoic acid] | -0.521 | -0.571 | -0.348 | -0.587 | -0.484 | -0.466
CNCC(O)c1ccc(O)c(O)c1 (stereo not given) [Racepinephrine HCl] | -0.253 | -0.0976 | 0.725 | 0.18 | -0.509 | -0.366
